The text below walks through data of PubChem BioAssay.

The structures appear in SMILES notation.

The subject of the test is Sam68 (KHDRBS1). In words: Sam68 small-molecule binders, primary screen, biochemical, small-molecule microarray, 635 nm fluorescence (AID 1125).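 Also: score merges 667 nm channel intensity with signal to noise over triplicate slides.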 The note with it: small-molecule microarray binding, higher = more signal.
In the case of `CN1C(=O)C2C=CC(C(O)C#Cc3ccccc3)N(Nc3ccccc3)C2C1=O` (stereo unspecified), the composite z-score is 1.35.
Next, `CN(C)c1ccc(C(O)C2C=CC3C(=O)N(c4ccccc4)C(=O)C3N2Nc2ccc([N+](=O)[O-])cc2)cc1` (stereo unspecified): 1.29.
For `CN(C)C(=O)[C@@]1(Cc2ccccc2CN=[N+]=[N-])N=C(c2ccc(OCCCO)cc2)O[C@H]1c1ccccc1CN=[N+]=[N-]` the value was 0.873; for `O=C1OCC=C[C@H]2OC34C=CCN(Cn5nnc6ccccc65)C(=O)[C@H]3N(CCCO)C(=O)[C@@H]4[C@@H]12` (stereo partly specified), -0.196.
For `C[N+](C)(C)CCCCCCNC(=O)[C@H]1C[C@H]2C(=O)N[C@@H](Cc3ccccc3)C(=O)N2[C@H]1c1ccc(O)cc1` the value was 0.479; for `COCCOC(=O)N1C(=O)[C@@]2(c3cc(C#CCCO)ccc31)[C@H](C(=O)Nc1nc3ccccc3s1)[C@H]1C(=O)O[C@H](c3ccccc3)[C@H](c3ccccc3)N1[C@@H]2c1ccccc1OCCO`, 1.29.
In the case of `COc1cc2c(cc1OC)CN(C(=O)[C@@H]1[C@H]3C(=O)O[C@H](c4ccccc4)[C@H](c4ccccc4)N3[C@H](c3ccc(OCCO)cc3)[C@@]13C(=O)Nc1ccc(C#CC4(O)CCCCCC4)cc13)CC2`, the composite z-score is 1.32.
Take `COc1cc(CO)cc(I)c1O[C@H]1C=C(C(=O)NCCO)C[C@@H](NCc2ccc(F)cc2)[C@@H]1O`: the composite z-score was determined as 0.352.
Next, `[N-]=[N+]=NCc1ccccc1C[C@@]1(C(=O)NCc2ccccc2)N=C(c2ccc(OCCCO)cc2)O[C@@H]1c1ccccc1N=[N+]=[N-]`: 1.06; `O=C(CS)NCCCCCNC(=O)[C@@H]1C[C@@H]2C(=O)N3CCC[C@H]3C(=O)N2[C@@H]1c1cccc(OCCO)c1`: 0.246; `C=C(C)c1cc2c(c(CCCCCC)n1)[Si](C(C)C)(C(C)C)OC2`: -0.631.
For `CCCCC(O)C1C=CC2C(=O)N(c3ccccc3)C(=O)C2N1Nc1ccc(C(C)C)cc1` (stereo unspecified) the value was 1.32.
For `COCCOC(=O)N1C(=O)[C@@]2(c3cc(C#CC4=CCCCC4)ccc31)[C@H](c1ccc(OCCO)cc1)N1[C@H](c3ccccc3)[C@H](c3ccccc3)OC(=O)[C@H]1[C@@H]2C(=O)N1CCN(c2ncccn2)CC1` the value was 1.31.
`C=C(COC)/C(=C/C[C@H](OC(C)=O)c1ccc(OCCO)cc1)c1cc(C(=O)OC)ccc1OC` came in with a composite z-score of 1.07.
In turn, `CC1CC/C=C\[C@H]2OC34C=CCN(c5ccc(Cl)cc5)C(=O)[C@H]3N(CCCCCO)C(=O)[C@]4(C)C2C(=O)O1` (stereo partly specified) returned a composite z-score of -0.682.
Next, `CN1C(=O)C2C=CC(C(O)c3cccc(O)c3)N(Nc3ccccc3)C2C1=O` (stereo unspecified): -0.172.
Molecule `O=C1NC(=O)C2C1C=CC(C(O)c1c(F)cccc1Cl)N2Nc1ccc(Cl)cc1Cl` (stereo unspecified) yielded a composite z-score of 0.79.
Next, `COc1ccc([Si](C)(C)[C@@H]2[C@@H](CCO)O[C@]3(C(=O)N(Cc4ccc(N5CCCCC5=O)cc4)c4ccccc43)[C@H]2C)cc1`: 1.31.
`C=CCC(OC(C)=O)[C@@H]1[C@@H](N(Cc2cc3ccccc3o2)C(=O)c2ccc(C)cc2)c2cc(OCCCO)ccc2N1C(=O)Cc1ccc(OC)cc1` (stereo partly specified) returned a composite z-score of 0.0262.
For `CCOc1cc(C(O)C2C=CC3C(=O)N(C)C(=O)C3N2Nc2ccccc2)ccc1O` (stereo unspecified) the value was 1.22.
`O=C(CS)NCCCCCCNC(=O)[C@H]1C[C@H]2C(=O)N[C@@H](Cc3ccccc3)C(=O)N2[C@H]1c1ccc(O)cc1` showed a composite z-score of 1.18.
Next, `CC(c1ccccc1)C(O)C1C=CC2C(=O)N(c3ccccc3)C(=O)C2N1Nc1ccc([N+](=O)[O-])cc1` (stereo unspecified): 1.05; `COc1ccccc1CN1C(=O)c2ccccc2[C@@]2(Cc3ccccc3N(CC(F)(F)F)C2=O)[C@@H]1c1ccc(CO)cc1`: 0.707; `COC(=O)C(CC#Cc1ccc2c(c1)[C@]1(C(=O)N2)[C@H](C(=O)N2CCN(c3ncccn3)CC2)[C@H]2C(=O)O[C@H](c3ccccc3)[C@H](c3ccccc3)N2[C@@H]1c1ccc(OCCO)cc1)C(=O)OC`: 1.3.
For `[N-]=[N+]=Nc1ccccc1[C@@H]1OC(c2ccc(OCCCO)cc2)=N[C@]1(Cc1ccccc1)C(=O)NCC(O)CO` (stereo partly specified) the value was 0.897; for `Cc1cc(C)c(C(O)C2C=CC3C(=O)NC(=O)C3N2Nc2ccc(Cl)cc2Cl)c(C)c1` (stereo unspecified), 1.1.
With `COC(=O)c1c2oc(c1C(=O)OC)C(=O)N(Cc1ccccc1)Cc1cn(nn1)C[C@H](Cc1ccccc1)NC(=O)N[C@H](CO)CC2`, the composite z-score is 0.636.
For `C=CCNC(=O)[C@H]1[C@@H]2C(=O)O[C@@H](c3ccccc3)[C@@H](c3ccccc3)N2[C@@H](c2ccc(O)cc2)[C@]12C(=O)N(C(=O)OCCOC)c1ccccc12` the value was 1.17; for `O=C1C=C(c2ccccc2)C(=O)c2ccc([C@H]3Oc4ccccc4S(=O)(=O)N4CCC[C@@H]34)cc21`, -1.05; for `Cc1ccc(S[C@]2(C(=O)NCC(F)(F)F)CC(=O)N(C3CCCCC3)[C@@H]2c2ccc(CO)cc2I)cc1`, 1.3.
For `COc1ccc(C#Cc2ccc3c(c2)[C@]2(C(=O)N3)[C@H](c3ccc(O)cc3)N3[C@H](c4ccccc4)[C@H](c4ccccc4)OC(=O)[C@H]3[C@@H]2C(=O)O)cc1` the value was 0.964; for `COC(=O)[C@@]1(Cc2ccc(OC)cc2)[C@@H]2C(=CC(=O)[C@H]2CC(=O)C(=O)N(C)C)CN1C(=O)c1ccccc1`, 1.31; for `CCOC(=O)c1ccc(NC(=O)O[C@H]2[C@H](OC(=O)Nc3ccc4c(c3)OCO4)[C@H](OC(=O)Nc3ccc4c(c3)OCO4)[C@@H](OC)O[C@@H]2CO)cc1`, 1.3.
Next, `C=CCN1Cc2ccccc2[C@H]2OC(c3ccc(OCCCO)cc3)=N[C@@]2(CC=C)C1=O`: 1.31; `CN(C)CCCNC(=O)[C@@]1(C)c2ccccc2C(=O)N(Cc2ccccc2)[C@H]1c1ccc(CO)cc1`: -0.0419.
As for `CCCCCCCCCCC(O)C1C=CC2C(=O)N(C)C(=O)C2N1NC(=O)OC(C)(C)C` (stereo unspecified), the composite z-score is 0.717.
